“And” between values parts separate entries of the source, which are not always exact repeats. Equal entries are not always repeated. Among all 16,000 compounds or so, about 4,000 (25%) were called active. About 26% were inconclusive and are not listed. Calls follow the shape of the dose curve; as a rule, active = well fitted curve in the direction sought with a large enough effect; inconclusive = small, poorly fitted or top-dose-only effect, or effect the other way; inactive = no such curve, though single readings can be large or run the other way. Not all results are given here.
Biological target: Cytochrome P450 2C9 (Homo sapiens) (UniProt P11712)
Test: Cytochrome panel assay with activity outcomes
Conditions: recombinant CYP, pro-luciferin dealkylation, luminescence, p450-cyp2c9; series mostly up to 57.1 µM; activity, negative = inhibition: at the top concentration
% is scaled to controls: 0 for no effect and ±100 for the full control effect.

Chain of Cytochrome P450 2C9 (Homo sapiens) (P11712 whole entry, looked up): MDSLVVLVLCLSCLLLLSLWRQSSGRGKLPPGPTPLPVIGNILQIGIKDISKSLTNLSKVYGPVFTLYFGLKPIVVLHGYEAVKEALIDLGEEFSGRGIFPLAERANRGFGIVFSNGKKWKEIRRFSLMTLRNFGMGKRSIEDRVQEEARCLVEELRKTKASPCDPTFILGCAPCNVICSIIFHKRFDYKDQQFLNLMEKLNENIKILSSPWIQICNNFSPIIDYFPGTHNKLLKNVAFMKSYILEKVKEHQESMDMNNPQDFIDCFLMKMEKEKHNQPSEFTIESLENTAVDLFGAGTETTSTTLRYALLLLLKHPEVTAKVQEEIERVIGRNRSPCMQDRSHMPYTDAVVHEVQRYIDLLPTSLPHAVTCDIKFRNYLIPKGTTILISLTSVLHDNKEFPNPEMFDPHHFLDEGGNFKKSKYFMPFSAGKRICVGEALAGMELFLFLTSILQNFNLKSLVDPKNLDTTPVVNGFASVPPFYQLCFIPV

Structure (SMILES)	activity, negative = inhibition	AC50
COc1ccc2[nH]cc(C3=CCNCC3)c2c1	1.78% (inactive)	
NC(N)=NCCN=C(N)N	3.96% [at 11.4 µM] (inactive)	
Cc1cc(C)c(-n2c(O)c(C=NCCN3CCOCC3)c(=O)[nH]c2=O)c(C)c1	49.6% (inactive)	
O=C(O)Cc1cnc[nH]1	-5.96% (inactive)	
N[C@H](CP(=O)(O)O)C(=O)O	1.7% (inactive)	
CN1CC[C@@]23c4ccccc4N[C@H]1[C@]21CCN(C)[C@@H]3Nc2ccccc21	19.2% [at 25.6 µM] (inactive)	
CCOC(=O)c1ncn2c1CN(C)C(=O)c1cc(F)ccc1-2	0.585% (inactive)	
O=C(O)Cc1ccc([N+](=O)[O-])cc1[N+](=O)[O-]	11.5% [at 11.4 µM] (inactive)	
C[N+]1(C)CCO[C@@](O)(c2ccc(-c3ccc([C@]4(O)C[N+](C)(C)CCO4)cc3)cc2)C1	-5.58% (inactive)	
C[N+]1(C)[C@@H]2CC[C@H]1CC(OC(=O)c1c[nH]c3ccccc13)C2 (some centres undefined)	-0.446% (inactive)	
C=C1CC[C@H](O)C/C1=C/C=C1\CCC[C@]2(C)[C@H]1CC[C@H]2[C@@H](C)CCCC(C)C	1.21% [at 25.6 µM] (inactive)	
C=CCN1C[C@@H](C)N([C@H](c2ccc(C(=O)N(CC)CC)cc2)c2cccc(OC)c2)C[C@H]1C	-9.55% (inactive)	
COc1cc2c(c(OC)c1OC)-c1ccc(O)c(=O)cc1[C@H](N)CC2	-1.6% [at 25.6 µM] (inactive)	
NCC#Cc1ccccc1		10 µM (active)
CCCN1CCC[C@@H]2Cc3nc(N)ncc3C[C@H]21	-20.2% (inactive)	
CC[C@H]1CN2CCc3cc(OC)c(OC)cc3[C@H]2C[C@@H]1C[C@H]1NCCc2c1[nH]c1ccc(O)cc21	5.99% [at 11.4 µM] (inactive)	
N[C@H](Cc1ccc(N(CCCl)CCCl)cc1)C(=O)O	-7.88% (inactive)	
C(=C/c1ccccc1)/CN1CCN(CCOC(c2ccccc2)c2ccccc2)CC1		5.01 µM (active)
CCOC(=O)[C@@H]1[C@@H]2c3ccccc3-c3ccccc3[C@H]2C[C@H]1O	29.6% [at 11.4 µM] (inactive)	
COC(=O)C[C@](O)(CCCC(C)(C)O)C(=O)O[C@@H]1C(OC)=C[C@]23CCCN2CCc2cc4c(cc2[C@H]13)OCO4	-18% (inactive)	
Oc1ccc(CCNCc2cc3c(cc2Br)OCO3)cc1	-10.6% [at 11.4 µM] (inactive)	
Oc1ccc2c3c1O[C@H]1c4[nH]c5c(c4C[C@@]4(O)[C@@H](C2)N(CC2CC2)CC[C@]314)C[C@]1(O)[C@H]2Cc3ccc(O)c4c3[C@@]1(CCN2CC1CC1)[C@@H]5O4	-4.82% (inactive)	
Cc1c(OCC(F)(F)F)ccnc1CS(=O)c1nc2ccccc2[nH]1 (centres undefined)	-13.7% [at 25.6 µM] (inactive)	
COc1ccc(Cc2nccc3cc(OC)c(OC)cc23)cc1OC	-20.9% [at 25.6 µM] (inactive)	

Structure (SMILES)	activity, negative = inhibition	AC50
CCOC(=O)C1=C(C)OC(N)=C(C#N)C12C(=O)N(C)c1ccccc12 (centres undefined)	inactive	
Brc1c(NC2=NCCN2)ccc2nccnc12	-26.3% (inactive)	
COC(=O)N1CCC2(CCN(CC(C)C)CC2)CC1	2.36% (inactive)	
CC1(C)N=C(N)N=C(N)N1c1cccc(C(=O)Nc2ccc(S(=O)(=O)F)cc2)c1	14.9% [at 11.4 µM] (inactive)	
Nc1nnnn1CCO	-3.83% [at 11.4 µM] (inactive)	
CCCN1CCc2cccc3c2[C@@H]1Cc1ccc(O)c(O)c1-3	-23.4% (inactive)	
CC1(C)CCC2=C(O1)c1ccccc1C(=O)C2=O		31.6 µM (active)
Cc1cc(NC(=O)CCC(=O)N2CCC3(CC2)OCCO3)no1	14.5% (inactive)	
COc1ccc2c(c1OC)CN1CCc3cc4c(cc3[C@H]1C2)OCO4	0.606% [at 25.6 µM] (inactive)	
O=C(O)C(=O)Cc1ccc2c(c1)OCO2	25.4% [at 11.4 µM] (inactive)	
Nc1ccc(CCN2CCN(c3cccc(C(F)(F)F)c3)CC2)cc1	-7.19% (inactive)	
c1ccc(N2CC[C@@]3(CCCNC3)C2)cc1	-22.1% (inactive)	
c1cnc(N2CC[C@@]3(CCCNC3)C2)nc1	-12.7% (inactive)	
C/C(=N\OC(=O)NC(C)C)c1sc(-c2ccc(Cl)cc2)nc1C		7.08 µM (active)
C=C(CC1(C(C)NP(=O)(c2ccccc2)c2ccccc2)CC1)c1ccccc1 (centres undefined)		7.94 µM (active)
C=C1C(O)(c2ccccc2)C2CC[N+]1(C)CC2 (centres undefined)	35.1% (inactive)	
Cc1c2cc[n+](CCN3CCCCC3)cc2c(C)c2c1[nH]c1ccc(O)cc12	17.8% [at 11.4 µM] (inactive)	
CN1[C@H](CC(=O)c2ccccc2)CCC[C@H]1C[C@H](O)c1ccccc1	-7.25% (inactive)	
O=c1cc(-c2ccc(O)cc2)oc2c([C@H]3O[C@@H](CO)[C@@H](O)[C@@H](O)[C@@H]3O)c(O)cc(O)c12	-15% [at 25.6 µM] (inactive)	
C[C@H](N)[C@@H](O)c1ccccc1	-10.4% [at 25.6 µM] (inactive)	
C=C1[C@@H]2C[C@@]3([C@H]1O)[C@H]1C[C@@H]4[C@@]5(C)CC[C@H](O)[C@]4([C@H]1N(CC)C5)[C@H]3C[C@H]2O	-10.8% [at 25.6 µM] (inactive)	
CC(C)CN1CCCC2(CCN(C(=O)c3ccncc3)CC2)C1	-28.7% (inactive)	
NCCCNCCSP(=O)(O)O	-9.99% (inactive)	
CC1=C(O)C(=O)[C@H]2O[C@@H]2C1=O	-9.89% (inactive)	

Structure (SMILES)	activity, negative = inhibition	AC50
CCNC(=O)O/N=C(\C)c1sc(-c2ccccc2)nc1C		8.91 µM (active)
Fc1ccc(C(OCCN2CCN(C/C=C\c3ccccc3)CC2)c2ccc(F)cc2)cc1		7.94 µM (active)
CN(C)CC/C=C1\c2ccccc2Sc2ccc(Cl)cc21	7.34% [at 11.4 µM] (inactive)	
C=C(C)[C@H]1CC[C@]2(C(=O)O)CC[C@]3(C)[C@@H](CC[C@H]4[C@@]5(C)CC[C@@H](O)C(C)(C)[C@@H]5CC[C@@]43C)[C@H]12	-9.3% [at 25.6 µM] (inactive)	
CCOC(=O)c1[nH]c(C)c(C(=O)N2CCC3(CC2)OCCO3)c1C		20 µM (active)
COc1cc2c(cc1OC)[C@H](C)NCC2	-6.11% [at 25.6 µM] (inactive)	
O=C(COc1ccc2ccccc2c1)N1CCN(CC2CC3C=CC2C3)CC1 (centres undefined)		17.8 µM (active)
CC12CN3CC(C)(CN(C1)C31CCSCC1)C2=O	-7.66% (inactive)	
Nc1ncnc2c1ncn2[C@@H]1O[C@@H](COP(=O)(O)CP(=O)(O)OP(=O)(O)O)[C@H](O)[C@@H]1O	-0.747% (inactive)	
COc1cc([C@H]2c3cc4c(cc3[C@@H](O)[C@@H]3COC(=O)[C@H]23)OCO4)cc(OC)c1OC		1.26 µM (active)
CC(=O)N1CC[N+](C)(C)CC1	3.49% (inactive)	
O=c1c(O)c(-c2cc(O)c(O)c(O)c2)oc2cc(O)cc(O)c12		12.6 µM (active) and 10 µM (active)
O=C(CN1CCCCC1)Nc1ccc(Br)cc1C(=O)c1ccccc1Cl		8.91 µM (active)
CC[N+](CC)(CCNC(=O)C(=O)NCC[N+](CC)(CC)Cc1ccccc1Cl)Cc1ccccc1Cl	-3.12% (inactive)	
CCCN1CCC[C@H](c2cccc(C#N)c2)C1	8.91% (inactive)	
C[C@@]12CC[C@@H]3[C@H](CCC4=CC(=O)CC[C@]43C)[C@@H]1CC[C@@H]2C(=O)COS(=O)(=O)c1ccc(Br)cc1	-18.3% [at 11.4 µM] (inactive)	
CN(C)CCN(C)CCc1ccc(Cl)c(Cl)c1	-24.5% (inactive)	
CC(C)CNC(=S)NC1CC2CCCC(C1)N2Cc1ccco1 (centres undefined)		2.82 µM (active)
C[C@]12CC[C@H]3c4ccc(O)cc4CC[C@@H]3[C@H]1CC[C@@H]2OP(=O)(O)O	12.3% [at 11.4 µM] (inactive)	
C[N+](C)(C)CCCCCC[N+](C)(C)C	21.2% [at 25.6 µM] (inactive)	
C[C@@H](Cc1cccc(C(F)(F)F)c1)NCCCc1ccccc1	-1.99% (inactive)	
O=C(CCCN1CCC2(CC1)C(=O)N(Cc1cccc(F)c1)CN2c1ccccc1)c1ccc(F)cc1	-6.74% (inactive)	
C[C@H](N)Cc1c[nH]c2ccc(O)cc12	11.8% (inactive)	
Cc1cc(C)c(C#N)c(SCC(=O)c2ccc(Cl)cc2Cl)n1		5.01 µM (active)

Structure (SMILES)	activity, negative = inhibition	AC50
CCCC(CCC)C(=O)O	-9.81% (inactive)	
NCCCN1CCN(c2ccccc2)CC1	3.16% [at 11.4 µM] (inactive)	
c1ccc(N2CCC3(CCNCC3)CC2)cc1	-10.6% (inactive)	
NC(N)=Nc1ccc2[nH]c3c(c2c1)C[C@]1(O)[C@@H]2Cc4ccc(O)c5c4[C@]1(CCN2CC1CC1)[C@@H]3O5	0.123% (inactive)	
O=P(O)(O)CCP(=O)(O)O	-4.93% [at 11.4 µM] (inactive)	
CCCCCCCC/C=C\CCCCCCCC(N)=O	-12.7% (inactive)	
CC[C@@H]1CN2CCc3cc(OC)c(OC)cc3[C@H]2C[C@@H]1C[C@H]1NCCc2cc(OC)c(OC)cc21	17.8% [at 25.6 µM] (inactive)	
CO[C@H]1C=C2CCN(C)[C@@H]2[C@@H]2c3cc4c(cc3C(=O)O[C@H]21)OCO4	-11.2% [at 25.6 µM] (inactive)	
O=C(c1ccccc1)[C@H]1[C@H](c2ccccc2[N+](=O)[O-])N1C1CCCCC1 (some centres undefined)	-9.93% [at 11.4 µM] (inactive)	
NC(N)=NCCC[C@H](N)C(=O)O	-4.67% (inactive)	
C[C@H]1[C@H](NC(=O)/C(=N/OC(C)(C)C(=O)O)c2csc(N)n2)C(=O)N1S(=O)(=O)O (stereo in doubt)	14% [at 25.6 µM] (inactive)	
C[C@@H]1OC=C2[C@@H](O)[C@H]3O[C@H]3C(=O)[C@@]23[C@H]1[C@H]1C2=C([C@@H](O)[C@H]4O[C@@H]4C2=O)[C@@H]3O[C@@H]1C	19.8% [at 11.4 µM] (inactive)	
C[As+](C)(c1ccc(Br)c([N+](=O)[O-])c1)c1ccc(Br)c([N+](=O)[O-])c1.O=[N+]([O-])O	1.81% [at 11.4 µM] (inactive)	
N[C@H](CCCP(=O)(O)O)C(=O)O	-3.94% (inactive)	
O=C(O)C(O)(c1ccc(-c2ccccc2)cc1)c1ccc(-c2ccccc2)cc1		3.16 µM (active)
O=P(Nc1ccccc1)(Nc1ccccc1)Oc1cccc(Cl)c1		12.6 µM (active)
[N-]=[N+]=CC(=O)CC[C@H](N)C(=O)O	26.7% [at 11.4 µM] (inactive)	
CCC(=O)O[C@@](Cc1ccccc1)(c1ccccc1)[C@@H](C)CN(C)C	-4.85% [at 25.6 µM] (inactive)	
c1ccc(N2CCCC3(CCNCC3)C2)cc1	-19.3% (inactive)	
CCOC(=O)c1cncn1[C@H](C)c1ccccc1	3.2% (inactive)	
c1ccc(CCN2CCCCCC2)nc1	-1.38% [at 11.4 µM] (inactive)	
C[N+]1([O-])[C@H]2CC[C@H]1CC(OC(=O)[C@@H](CO)c1ccccc1)C2 (some centres undefined)	3.51% [at 11.4 µM] (inactive)	

— PubChem BioAssay AID1851 (National Center for Advancing Translational Sciences (NCATS), 2009)
